Results on 36 compounds are retold here after PubChem BioAssay (NCI).

The panel holds about 83,000 compounds, 20% with a hit somewhere; the sample as a whole holds those more often.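 48-hour exposure, single concentration, 96-well plates; percent growth endpoint where 0 means no net growth. Active: below 10.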 Values without a mark were called inactive. Activity calls are given as the source filed them.

The test system of the test is NCI/ADR-RES ovarian. The experiment in a line: NCI-60 one-dose screen, 48 h (100 = growth as untreated, 0 = no growth, -100 = all killed). The note with it: 10 µM unless noted.
Take `COC(=O)CC1=C(c2ccc([N+](=O)[O-])cc2)CCC1=O`: the growth is 109%.

For the compound `CCOC(=O)C1C(=O)NC(C(=O)OCC)(C(=O)OCC)C1CC` (stereo unspecified), the growth is 113%.

Regarding `COc1cccc(/C=N\NC(=O)c2ccncc2)c1O`, the growth is 25.3%. With `O=C(O)c1ccc(CNS(=O)(=O)c2ccc3ccccc3c2)cc1` the figure was 128%; with `c1cc[n+](Cc2ccnc3ccccc23)cc1`, 109%; with `O=C(COc1cccc(/C=C2\Oc3ccc4ccccc4c3C2=O)c1)c1ccc([N+](=O)[O-])cc1`, 102%. For the compound `COC(=O)Nc1ccc2ccc3c(NC(=O)OC)ccc4ccc1c2c43` (tested in a mixture with another compound), the growth is 36.6%. With `O=C(Nc1cccc(Cl)c1)Nc1cccc(Cl)c1` the figure was 55.6%; with `COc1cc(/C=C/c2cc(/C=C/c3ccc(O)c(OC)c3)n(C(=O)c3ccc(Cl)cc3)n2)ccc1O`, 21.9%.

On to `O=C(Oc1cccc2ccccc12)c1ccccc1C(=O)c1ccccc1`, for which the growth was 90.4%.

Regarding `CCCCCN1C(=O)CCC1=O`, the growth was 102%. Turning to `CCC(C)C1NC(=O)C(CCNCS(=O)(=O)O)NC(=O)C(NC(=O)C(CCNCS(=O)(=O)O)NC(=O)C(NC(=O)C(CCNCS(=O)(=O)O)NC(=O)CCCCC(C)C)C(C)O)CCNC(=O)C(C(C)O)NC(=O)C(CCNCS(=O)(=O)O)NC(=O)C(CCNCS(=O)(=O)O)NC(=O)C(C(C)CC)NC1=O` (stereo unspecified), the growth was 107%. With `O=C1OC(Oc2ccccc2)(c2ccccc2)c2ccccc21` (stereo unspecified) the figure was 100%; with `N/C(=N\c1nc2ccccc2s1)NC(=O)Nc1ccccc1Cl`, 6.38% (active); with `NC(=O)NC1(C(=O)O)CCCC1`, 111%. With `O=C1NC(=O)/C(=C/c2ccc(Cl)cc2Cl)N1` the figure was 106%. To `CC[C@@H](C)/C=C(C)/C=C/C(O)=C1\C(=O)N[C@@H](Cc2ccc(OC(=O)[C@@](OC)(c3ccccc3)C(F)(F)F)cc2)C1=O` belongs 49.6%; to `CC(=O)Nc1ccc(C(=O)COc2ccc(/C=C3\CCc4ccccc4C3=O)cc2)cc1`, 96.2%; to `CN(C)CCC(=O)Nc1ccc(-n2cc(-c3cccc(NC(=S)Nc4cccc(-c5cn(-c6ccc(NC(=O)CCN(C)C)cc6)nn5)c4)c3)nn2)cc1`, 113%. Turning to `O=c1c2c(=NCCCN3CCCC3)cc3c(=O)n(CCCN4CCCC4)c(=O)c4c(NCCCN5CCCC5)cc(c(O)n1CCCN1CCCC1)c2c4-3`, the growth was 51.1%. With `NC(=O)c1cc(Br)cc(Br)c1NS(=O)(=O)c1ccccc1` the figure was 103%. As to `COc1ccc2ncccc2c1Cc1c(OC)ccc2ncccc12`, the growth is 40.8%.

For the compound `CN1CCN(CCCCCN=c2cc3c(=O)n(CCCCCN4CCN(C)CC4)c(=O)c4c(NCCCCCN5CCN(C)CC5)cc5c(O)n(CCCCCN6CCN(C)CC6)c(=O)c2c5c4-3)CC1`, the growth was 110%. `COc1ccccc1-n1c(-c2ccc(O)cc2C)cn2c3c(=O)[nH]c(=O)n(C)c3nc12`: the growth was 108%. To `C=C(CN1CCc2c([nH]c3ccccc23)C1)c1ccc(C(=O)Nc2ccon2)cc1` belongs 99.9%; to `O=C(Oc1ccccc1)C(Br)C(Br)c1ccccc1` (stereo unspecified), 113%; to `COc1cccc(C=Nc2cc(C(C)C)c(O)cc2C)c1O`, 104%. With `O=C(c1ccccc1)C(CN1CCCCC1)c1ccccc1` (stereo unspecified) the figure was 12.6%; with `Nc1ccc(N=Nc2ccccc2)cc1[N+](=O)[O-]`, 95.9%. As to `COc1ccc(C2=NN(C(N)=S)C(c3ccc4c(c3)OCO4)C2)cc1` (stereo unspecified), the growth is 5.5% (active). Turning to `CC(=O)c1ccc(NS(=O)(=O)c2ccc([N+](=O)[O-])cc2)cc1`, the growth is 109%.

`Nc1nc2c(nnn2Cc2ccc(Cl)c(Cl)c2)c(=O)[nH]1`: the growth is 105%.

As to `CC1CN(CC(O)c2ccc(Br)cc2)CCO1` (stereo unspecified), the growth was 108%.

`O=C1NC(=O)/C(=C\c2ccco2)S1`: the growth is 103%. Regarding `CCCCCCCSc1ncnc2[nH]ncc12`, the growth is 84.6%. `CN(C)CCCN=c1cc2c(=O)n(CCCN(C)C)c(=O)c3c(NCCCN(C)C)cc4c(O)n(CCCN(C)C)c(=O)c1c4c3-2`: the growth is 52.2%.
